Data taken from PubChem BioAssay (NCI).
“And” between values parts separate entries of the source, which are not always exact repeats. Identical values can stand only once. Compounds without any hit were thinned out: in the full panel of roughly 83,000, 20% have a hit.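 Results are percent growth after 48 hours of single-concentration exposure. 100 means growth as in untreated cells, lower positive values show inhibition; negative values down to -100 show cell death.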 Unmarked numbers belong to inactive results. The source made the active and inactive calls. Rule for the calls: active = growth percent below 10; inactive = the rest.

Tested on: MDA-MB-468 breast
Assay: NCI-60 one-dose screen, 48 h (100 = growth as untreated, 0 = no growth, -100 = all killed)
Conditions: 10 µM unless noted

Compound | growth
O=[N+]([O-])c1ccc(F)c([N+](=O)[O-])c1F | 98.6%
CCOc1ccccc1C(=O)OCC(Cl)(Cl)Cl | 110%
O=[As]c1ccc(C(=O)c2ccc(Oc3ccccc3)cc2)cc1 (stereo not given) | -85.6% (active)
COc1ccc(/C=C\c2cc(OC)c(OC)c(OC)c2)c(NS(=O)(=O)c2ccc(Cl)cc2)c1O | 9.56% (active)
N#CC(C#N)=C(C#N)C#N | 102%
CC(=O)OC1CCC2C3CCC4=C/C(=N/OC(=O)c5ccc(N(CCCl)CCCl)cc5)CCC4(C)C3CC(C)C12 (stereo not given) | 67.2%
OC1CCCCC1N1CCC(c2ccccc2)CC1 (stereo not given) | 116%
CCCCCCCCC(CO)NCCc1ccccc1 (stereo not given) | 100%
C[CH2][Pb]([CH2]C)([CH2]C)[O]C(=O)COc1ccccc1 | 9.74% (active)
COc1ccc2c(c1)c(-c1nc(-c3cn(C)c4ncccc34)cs1)cn2CCCCN1CCOCC1 | 35%
CO/N=C1\CC[C@]2(C)[C@H]3CC[C@]4(C)C(=O)CC[C@H]4[C@@H]3C[C@@H]3SC(N)=N[C@@]32C1 | 88.8%
Cc1cc[n+](CCc2ccccc2)cc1 | 61.2% and 72.9%
C[C@]12CC[C@@H]3c4ccc(Oc5nc(N6CC6)nc(N6CC6)n5)cc4CC[C@H]3[C@@H]1CCC2=O | 30.4%
CCCCCC1(CCBr)C(=O)NC(=O)NC1=O | 103%
CC1=C(CNO)C2=C(C)C3(CC3)[C@@](C)(O)C(=O)C2=C1 | -62.9% (active)
CNC(=O)Oc1ccc(Cl)cc1SSc1cc(Cl)ccc1OC(=O)NC | 85.2%
O=C(NCCN1CC1)C(=O)NCCN1CC1 | 81.3%
N#[N+]c1nc2nc(N)[nH]c(=O)c2[nH]1 | 100%
Cc1cc(NC(=O)NCCOc2ccc(N3C(N)=NC(N)=NC3(C)C)cc2Cl)ccc1S(=O)(=O)F | 29%
CC1(C)N=C(N)N=C(N)N1c1ccc(OCCCNC(=O)Nc2ccc(S(=O)(=O)F)cc2)c(Cl)c1 | 14.6%

Compound | growth
CCCCCCCCCCCCCCCCCC1OCC(COC(=O)O[C@@H](C(=O)O[C@H]2C[C@@]3(O)[C@@H](OC(=O)c4ccccc4)[C@@H]4[C@]5(OC(C)=O)CO[C@@H]5C[C@H](O)[C@@]4(C)C(=O)[C@H](OC(C)=O)C(=C2C)C3(C)C)[C@@H](NC(=O)c2ccccc2)c2ccccc2)O1 (stereo not given in full) | 3.29% (active)
COC1OC(CO)C(O)C(O)[CH]1[Hg][O]C(C)=O (stereo not given) | 72.2%
CCOc1cc(/C=N\Nc2nnc(C)n2N)c(C)cc1N(CCCl)CCCl | -21.1% (active)
C[N+]12CN3CN(CN(C3)C1)C2 | 119%
CO[C@@H](c1ccccc1Cl)[C@H](C)OC(N)=O | 91.6%
CCCCC1(CCC)C(=O)NC(=S)NC1=O | 98.7%
COC(=O)C1CC2c3ccccc3C1c1ccccc12 (stereo not given) | 93.1%
O=[N+]([O-])c1ccc(N2CCOCC2)c2c1no[n+]2[O-] | 2.62% (active)
N#[N+]c1cnc([O-])[nH]c1=O | 88.4%
O=[N+]([O-])c1ccccc1N1CCNCC1 | 113%
NC(=O)NC(=O)CI | 83.7%
CCCCCCCC[N+](C)(CCCCCCCC)CCCCCCCC | -90.1% (active)
O=[N+]([O-])c1ccc(N(CCO)CCO)c2c1no[n+]2[O-] | 2.96% (active)
O=C(CCCC1CCCCC1)OCC(Cl)(Cl)Cl | 113%
Clc1ccc(CSC(Cn2ccnc2)c2ccc(Cl)cc2Cl)cc1 (stereo not given) | -2.39% (active)
CC(=O)O[C@H](C[C@H](C(C)C)N(C)C(=O)[C@@H](NC(=O)[C@H]1CCCCN1C)C(C)C)c1nc(C(=O)NC2CCC(C(=O)O)CC2)cs1 (stereo not given in full) | 29.6%
COc1cc(/C=C\[N+](=O)[O-])ccc1OCc1ccccc1 | 6.8% (active)
Nc1ncnc2n[nH]nc12 | 51.6%
[Cl][Hg][c]1ccc(Cl)s1 | -61% (active)
Cc1cc(NC(=O)NCCCOc2ccc(N3C(N)=NC(N)=NC3(C)C)cc2Cl)ccc1S(=O)(=O)F | 7.83% (active)
